Shown is part of a subset that was picked to be rich in hits.
miR-122 inh: miR-122 suppressors via Renilla sensor increase, primary screen, cell-based, Huh7 psiCHECK-miR122, Renilla luciferase, single point; activation, % at 12.5 µM; 340,000 tested, 0.14% active; 48 h;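 active = mean activation of 30% or more, with every replicate also reaching 30%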;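 also: higher luciferase signal means stronger suppression of miR-122 activity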
Of the large screens only hits and unclear results are named; the others gave an inactive call.

COc1ccccc1-[n+]1c(C)cc(/C=C2\Sc3ccccc3N2C)cc1C	miR-122 inh 69
C[C@H](CO)N1C[C@H](C)[C@H](CN(C)S(C)(=O)=O)Oc2cc(C#Cc3ccc(F)cc3)ccc2S1(=O)=O	none
C[C@@H]1CN([C@H](C)CO)S(=O)(=O)c2ccc(C#CC3CC3)cc2O[C@@H]1CN(C)C(=O)C1CC1	none
CCNC(=O)C[C@@H]1CC[C@H]2[C@@H](COc3ccc(NC(=O)Nc4ccc(F)cc4)cc3C(=O)N2C)O1	miR-122 inh 50
CC(C)CC#Cc1cnc2c(c1)C(=O)N([C@H](C)CO)C[C@H](C)[C@@H](CN(C)S(=O)(=O)c1ccccc1)O2	none
Cc1noc(C)c1NC(=O)N(C)C[C@@H]1Oc2ncc(C#Cc3ccc(C(F)(F)F)cc3)cc2C(=O)N([C@H](C)CO)C[C@@H]1C	none
COCCNC(=O)C[C@@H]1CC[C@H]2[C@@H](COc3ccc(NC(C)=O)cc3C(=O)N2C)O1	none
CCCNC(=O)NC[C@@H]1[C@@H](c2ccc(C3=CCCCC3)cc2)[C@H](CO)N1C(C)=O	none
COc1cccc(Nc2nc(NCC3CCCO3)c3ccccc3n2)c1 (centres undefined)	miR-122 inh 51
C/C=C/c1ccc2c(c1)O[C@H](CN(C)C(=O)c1cccnc1)[C@@H](C)CN([C@@H](C)CO)S2(=O)=O	none
COCC(=O)N(C)C[C@H]1Oc2cc(-c3ccc(C#N)cc3)ccc2S(=O)(=O)N([C@H](C)CO)C[C@H]1C	miR-122 inh 59
C[C@@H](O)C#Cc1ccc2c(c1)O[C@@H](CN(C)C(=O)Cc1ccccn1)[C@@H](C)CN([C@@H](C)CO)S2(=O)=O	none
C[C@@H]1CN([C@H](C)CO)C(=O)c2cc(-c3cccnc3)cnc2O[C@H]1CN(C)C(=O)Nc1ccc(F)cc1	none
C[C@H](CO)N1C[C@H](C)[C@@H](CN(C)Cc2ccc(Oc3ccccc3)cc2)Oc2ncc(-c3cccnc3)cc2C1=O	none
COc1ccc(CN(C(=O)c2ccc(-c3ccccc3)[nH]2)C(C(=O)NCC2CCCO2)c2ccc(C)o2)cc1 (centres undefined)	none
COCC#Cc1cnc2c(c1)C(=O)N([C@@H](C)CO)C[C@H](C)[C@@H](CN(C)C(=O)Cc1cccnc1)O2	none
C[C@H](O)C#Cc1cnc2c(c1)C(=O)N([C@H](C)CO)C[C@@H](C)[C@H](CN(C)Cc1cncnc1)O2	none
COc1ccc(S(=O)(=O)N(C)C[C@H]2Oc3ccc(NC(=O)Nc4ccc(C(F)(F)F)cc4)cc3C(=O)N([C@@H](C)CO)C[C@H]2C)cc1	none
COc1ccccc1S(=O)(=O)N(C)C[C@H]1Oc2cc(/C=C/c3ccccc3)ccc2S(=O)(=O)N([C@H](C)CO)C[C@H]1C	none
CCCNC(=O)Nc1ccc2c(c1)OC[C@@H](C)NC[C@H](C)[C@@H](OC)CN(C)C2=O	none
CCOC(=O)Nc1cc2c(c(N)n1)N=C(c1ccccc1)CN2	none
C[C@@H]1CN([C@H](C)CO)C(=O)c2cc(C3=CCCCC3)cnc2O[C@@H]1CN(C)C(=O)c1ccc(F)cc1	none
COc1ccccc1-c1ccc2c(c1)O[C@H](CN(C)C(C)=O)[C@@H](C)CN([C@H](C)CO)S2(=O)=O	none
COc1ccc(CN(C)C[C@@H]2OCCCC[C@@H](C)Oc3ccc(NC(=O)c4ccccc4)cc3C(=O)N([C@H](C)CO)C[C@@H]2C)cc1	none
Clc1ccc2c(N/N=C/c3ccccc3Br)ccnc2c1	miR-122 inh 59
CC(C)CC#Cc1cnc2c(c1)C(=O)N([C@@H](C)CO)C[C@H](C)[C@@H](CN(C)S(=O)(=O)c1ccccc1)O2	none
C/C=C/c1cnc2c(c1)C(=O)N([C@@H](C)CO)C[C@H](C)[C@@H](CN(C)CC1CCOCC1)O2	none
C[C@@H]1CN([C@@H](C)CO)C(=O)c2cc(-c3cncnc3)cnc2O[C@H]1CN(C)Cc1ccncc1	none
CC(=O)N(C)C[C@H]1Oc2cc(C#C[C@@H](C)O)ccc2S(=O)(=O)N([C@H](C)CO)C[C@@H]1C	none
Cc1ccsc1/C=N/n1c(-c2ccco2)n[nH]c1=S	miR-122 inh 39
C[C@@H]1CN([C@@H](C)CO)S(=O)(=O)c2ccc(-c3cccnc3)cc2O[C@H]1CN(C)Cc1ccccn1	none
CC(C)C#Cc1ccc2c(c1)O[C@@H](CN(C)C(=O)CN(C)C)[C@H](C)CN([C@@H](C)CO)S2(=O)=O	none
COc1cccc(-c2ccc3c(c2)O[C@H](CN(C)C(=O)C2CCCCC2)[C@@H](C)CN([C@@H](C)CO)S3(=O)=O)c1	none
C[C@H](CO)N1C[C@H](C)[C@@H](CN(C)C(=O)Nc2ccc(F)cc2)Oc2c(NS(=O)(=O)c3ccccc3)cccc2C1=O	none
C/C=C/c1ccc2c(c1)O[C@H](CN(C)C(=O)c1cnccn1)[C@H](C)CN([C@H](C)CO)S2(=O)=O	miR-122 inh 33
COc1ccc(CN(C)C[C@@H]2OCCCC[C@H](C)Oc3ccc(NC(=O)Nc4ccc(C(F)(F)F)cc4)cc3C(=O)N([C@H](C)CO)C[C@@H]2C)cc1	miR-122 inh 31
C[C@H]1CN([C@@H](C)CO)C(=O)c2cc(Br)cnc2O[C@@H]1CN(C)C(=O)c1cccnc1	none
CC(=O)N(C)C[C@H]1Oc2cc(C#CC3CCCCC3)ccc2S(=O)(=O)N([C@@H](C)CO)C[C@H]1C	none
C[C@H](CO)N1C[C@H](C)[C@@H](CN(C)C(=O)C2CC2)Oc2cc(C#Cc3cccnc3)ccc2S1(=O)=O	none
COc1ccc(-c2cnc3c(c2)C(=O)N([C@@H](C)CO)C[C@@H](C)[C@H](CN(C)C(=O)C2CCOCC2)O3)cc1	none
C[C@H]1CN([C@@H](C)CO)C(=O)c2cc(C#Cc3cccnc3)cnc2O[C@H]1CN(C)S(C)(=O)=O	none
C[C@@H]1CN([C@H](C)CO)S(=O)(=O)c2ccc(C#CCN(C)C)cc2O[C@H]1CN(C)CC1CCCC1	none
CCCC#Cc1ccc2c(c1)O[C@@H](CN(C)S(C)(=O)=O)[C@H](C)CN([C@@H](C)CO)S2(=O)=O	none
COc1ccccc1-c1cnc2c(c1)C(=O)N([C@H](C)CO)C[C@H](C)[C@H](CN(C)C(=O)c1ccccc1)O2	none
C[C@@H]1CN([C@@H](C)CO)C(=O)c2cc(NC(=O)Nc3cccc4ccccc34)ccc2O[C@@H](C)CCCCO[C@@H]1CN(C)CC1CCCCC1	miR-122 inh 34
CCCNC(=O)Nc1ccc2c(c1)C(=O)N(C)[C@H]1CC[C@@H](CC(=O)NCC3CCCCC3)O[C@@H]1CO2	miR-122 inh 42
Cc1noc(C)c1NC(=O)N(C)C[C@H]1Oc2ncc(C#CCC(C)C)cc2C(=O)N([C@H](C)CO)C[C@@H]1C	none
C[C@@H]1CN([C@H](C)CO)C(=O)c2cc(-c3cccc(F)c3)cnc2O[C@H]1CN(C)CC1CCCC1	none
COc1ccccc1NC(=O)N(C)C[C@H]1Oc2ncc(C#CCC(C)C)cc2C(=O)N([C@H](C)CO)C[C@H]1C	none
C/C=C/c1cnc2c(c1)C(=O)N([C@H](C)CO)C[C@@H](C)[C@H](CN(C)CC1CCOCC1)O2	none
CNC(=O)C[C@@H]1CC[C@H]2[C@@H](COc3ccc(NC(=O)NC(C)C)cc3C(=O)N2C)O1	miR-122 inh 70
C[C@@H]1CN([C@@H](C)CO)C(=O)c2cc(Br)cnc2O[C@@H]1CN(C)C(=O)CN1CCOCC1	none
COc1ccccc1-c1cnc2c(c1)C(=O)N([C@H](C)CO)C[C@H](C)[C@@H](CN(C)C(=O)CN(C)C)O2	none
C[C@@H]1CCCCO[C@@H](CN(C)Cc2ccc3c(c2)OCO3)[C@H](C)CN([C@H](C)CO)C(=O)c2cc(NC(=O)Nc3ccc(C(F)(F)F)cc3)ccc2O1	miR-122 inh 34

Source: PubChem BioAssay
